# Results reported in article PMC7862700, “An all-to-all approach to the identification of sequence-specific readers for epigenetic DNA modifications on cytosine”.
# What was measured:
# Test in all cases: DAPPL (digital affinity profiling via proximity ligation, sequencing); 10 mM Tris-HCl pH 7.5, 50 mM NaCl, 1 mM DTT, 4% glycerol, room temperature, 30 min; GST-TFs on glutathione beads, 16-mer random dsDNA library, 0.1% formaldehyde crosslink after washing; high values mean tight binding
# Details in all cases: protein: recombinant; tags: N-terminal GST; dsDNA, one strand shown
# ELK1 = biological target: T1, ELK1 (Homo sapiens, UniProt P19419 1-428)
# T1 sequence: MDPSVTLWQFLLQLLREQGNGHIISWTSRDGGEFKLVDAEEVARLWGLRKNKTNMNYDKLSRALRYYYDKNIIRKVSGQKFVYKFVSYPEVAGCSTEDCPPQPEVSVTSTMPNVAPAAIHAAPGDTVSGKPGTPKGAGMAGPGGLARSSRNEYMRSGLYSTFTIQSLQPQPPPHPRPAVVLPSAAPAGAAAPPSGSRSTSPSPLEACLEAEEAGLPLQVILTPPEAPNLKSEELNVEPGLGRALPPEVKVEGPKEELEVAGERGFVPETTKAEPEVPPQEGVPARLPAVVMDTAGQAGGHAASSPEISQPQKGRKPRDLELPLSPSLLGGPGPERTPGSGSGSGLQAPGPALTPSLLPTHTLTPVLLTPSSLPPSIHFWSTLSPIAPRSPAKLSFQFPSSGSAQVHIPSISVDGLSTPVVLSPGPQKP
# Procedure, shortened: (§1)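 The binding signal reported is, for every hexamer, its read frequency for a factor over its read frequency for the tag-only sample. Reads came from pools of yeast-expressed, GST-fused human transcription factors on glutathione beads, barcoded with DNA and mixed with that sample, which were incubated with 200 nmole of a random double-stranded 16-mer DNA library in Tris/NaCl/DTT/glycerol buffer at room temperature for 30 min. After washing, the pools were crosslinked with 0.1% formaldehyde, proximity-ligated with BsaI/T4 ligase for 1 h at 37 °C, PCR-amplified and sequenced on an Illumina NextSeq500.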
# GABPA = biological target: T2, GABPA (Homo sapiens, UniProt Q06546 1-454)
# T2 sequence: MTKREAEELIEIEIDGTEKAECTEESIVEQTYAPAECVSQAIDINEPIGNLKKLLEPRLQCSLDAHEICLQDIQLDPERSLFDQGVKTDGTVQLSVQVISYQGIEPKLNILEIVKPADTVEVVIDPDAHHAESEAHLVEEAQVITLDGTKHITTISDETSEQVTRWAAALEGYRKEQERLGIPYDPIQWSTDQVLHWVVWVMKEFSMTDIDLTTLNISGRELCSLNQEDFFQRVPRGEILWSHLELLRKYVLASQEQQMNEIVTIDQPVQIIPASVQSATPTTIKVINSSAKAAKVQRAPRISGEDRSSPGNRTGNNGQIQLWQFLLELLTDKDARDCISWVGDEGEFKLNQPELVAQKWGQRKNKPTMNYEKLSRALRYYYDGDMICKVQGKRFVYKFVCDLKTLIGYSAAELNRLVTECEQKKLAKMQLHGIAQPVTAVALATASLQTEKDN
# Procedure, shortened: as §1
# ERG = biological target: T3, ERG (Homo sapiens, UniProt P11308 1-479)
# T3 sequence: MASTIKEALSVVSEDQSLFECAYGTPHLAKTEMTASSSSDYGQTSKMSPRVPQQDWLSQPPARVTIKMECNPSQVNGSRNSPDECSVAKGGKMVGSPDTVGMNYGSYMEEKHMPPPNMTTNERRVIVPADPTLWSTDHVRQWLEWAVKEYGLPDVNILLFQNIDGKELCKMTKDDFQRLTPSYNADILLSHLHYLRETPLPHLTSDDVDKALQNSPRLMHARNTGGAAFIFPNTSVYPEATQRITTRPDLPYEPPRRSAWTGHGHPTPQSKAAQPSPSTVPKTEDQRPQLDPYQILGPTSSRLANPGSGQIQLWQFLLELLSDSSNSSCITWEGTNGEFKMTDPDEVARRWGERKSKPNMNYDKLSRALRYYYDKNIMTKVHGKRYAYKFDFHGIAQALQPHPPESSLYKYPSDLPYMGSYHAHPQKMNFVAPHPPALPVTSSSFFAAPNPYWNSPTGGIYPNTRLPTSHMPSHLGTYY
# Procedure, shortened: as §1
# EHF = biological target: T4, EHF (Homo sapiens, UniProt Q9NZC4 1-300)
# T4 sequence: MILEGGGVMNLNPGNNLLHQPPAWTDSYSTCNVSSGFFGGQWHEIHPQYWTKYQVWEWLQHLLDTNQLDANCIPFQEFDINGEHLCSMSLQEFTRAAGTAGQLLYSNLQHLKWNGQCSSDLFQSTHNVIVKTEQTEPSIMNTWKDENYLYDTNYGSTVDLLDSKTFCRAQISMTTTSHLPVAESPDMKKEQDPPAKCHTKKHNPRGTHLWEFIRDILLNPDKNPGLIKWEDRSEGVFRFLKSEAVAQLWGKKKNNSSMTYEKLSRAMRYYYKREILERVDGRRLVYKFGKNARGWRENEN
# Procedure, shortened: as §1
# FEV = biological target: T5, FEV (Homo sapiens, UniProt Q99581 1-238)
# T5 sequence: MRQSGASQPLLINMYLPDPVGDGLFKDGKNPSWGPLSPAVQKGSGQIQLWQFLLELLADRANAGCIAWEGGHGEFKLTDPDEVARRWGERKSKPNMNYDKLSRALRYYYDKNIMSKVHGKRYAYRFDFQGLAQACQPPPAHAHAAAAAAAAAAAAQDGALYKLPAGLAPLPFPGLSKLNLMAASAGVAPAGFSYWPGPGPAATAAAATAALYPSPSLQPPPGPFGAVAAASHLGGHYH
# Procedure, shortened: as §1
# ETV5 = ETV5 (Homo sapiens, UniProt P41161 1-510)
# Procedure, shortened: as §1
# ELF4 = ELF4 (Homo sapiens, UniProt Q99607 1-663)
# Procedure, shortened: as §1
# ELK4 = biological target: T6, ELK4 (Homo sapiens, UniProt P28324-2 1-405)
# T6 sequence: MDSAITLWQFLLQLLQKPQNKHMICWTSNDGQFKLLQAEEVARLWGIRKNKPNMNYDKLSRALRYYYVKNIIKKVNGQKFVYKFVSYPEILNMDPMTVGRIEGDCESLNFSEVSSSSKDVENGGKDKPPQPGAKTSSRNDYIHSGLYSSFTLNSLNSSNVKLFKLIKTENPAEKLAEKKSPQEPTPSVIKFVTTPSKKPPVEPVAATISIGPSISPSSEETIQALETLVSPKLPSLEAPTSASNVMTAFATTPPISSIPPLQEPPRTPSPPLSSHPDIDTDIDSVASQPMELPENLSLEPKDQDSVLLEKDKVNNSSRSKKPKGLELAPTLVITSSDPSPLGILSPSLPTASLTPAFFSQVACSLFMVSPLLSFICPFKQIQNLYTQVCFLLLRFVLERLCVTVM
# Procedure, shortened: as §1
# ETV2 = biological target: T7, ETV2 (Homo sapiens, UniProt O00321 1-342)
# T7 sequence: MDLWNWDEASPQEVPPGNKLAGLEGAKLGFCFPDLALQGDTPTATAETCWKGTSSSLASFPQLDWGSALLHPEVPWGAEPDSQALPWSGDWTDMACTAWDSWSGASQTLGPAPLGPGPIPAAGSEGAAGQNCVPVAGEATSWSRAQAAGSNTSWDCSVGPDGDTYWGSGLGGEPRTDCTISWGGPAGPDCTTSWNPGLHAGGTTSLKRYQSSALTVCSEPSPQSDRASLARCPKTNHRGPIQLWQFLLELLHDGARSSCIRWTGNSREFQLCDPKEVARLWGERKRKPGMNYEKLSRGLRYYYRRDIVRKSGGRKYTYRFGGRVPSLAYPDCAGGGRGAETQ
# Procedure, shortened: as §1
# ETV1 = ETV1 (Homo sapiens, UniProt P50549 1-477)
# Procedure, shortened: as §1
# ERF = biological target: T8, ERF (Homo sapiens, UniProt P50548 1-548)
# T8 sequence: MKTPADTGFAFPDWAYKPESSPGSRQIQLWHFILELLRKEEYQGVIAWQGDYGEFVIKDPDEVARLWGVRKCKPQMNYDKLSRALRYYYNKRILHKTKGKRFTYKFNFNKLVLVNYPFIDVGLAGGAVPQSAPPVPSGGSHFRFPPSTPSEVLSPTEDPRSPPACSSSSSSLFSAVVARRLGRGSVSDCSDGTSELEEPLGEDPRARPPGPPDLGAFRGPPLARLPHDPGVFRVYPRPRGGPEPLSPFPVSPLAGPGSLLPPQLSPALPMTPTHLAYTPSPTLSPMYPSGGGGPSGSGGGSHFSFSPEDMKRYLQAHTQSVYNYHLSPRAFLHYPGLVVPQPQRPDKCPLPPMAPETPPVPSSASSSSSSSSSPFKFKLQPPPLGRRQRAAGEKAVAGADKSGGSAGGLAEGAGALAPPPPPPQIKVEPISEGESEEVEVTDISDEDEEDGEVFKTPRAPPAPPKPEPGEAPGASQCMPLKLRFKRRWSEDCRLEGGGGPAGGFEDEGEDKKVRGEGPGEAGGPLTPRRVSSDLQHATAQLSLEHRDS
# Procedure, shortened: as §1
# ETV3L = biological target: T9, ETV3L (Homo sapiens, UniProt Q6ZN32 1-361)
# T9 sequence: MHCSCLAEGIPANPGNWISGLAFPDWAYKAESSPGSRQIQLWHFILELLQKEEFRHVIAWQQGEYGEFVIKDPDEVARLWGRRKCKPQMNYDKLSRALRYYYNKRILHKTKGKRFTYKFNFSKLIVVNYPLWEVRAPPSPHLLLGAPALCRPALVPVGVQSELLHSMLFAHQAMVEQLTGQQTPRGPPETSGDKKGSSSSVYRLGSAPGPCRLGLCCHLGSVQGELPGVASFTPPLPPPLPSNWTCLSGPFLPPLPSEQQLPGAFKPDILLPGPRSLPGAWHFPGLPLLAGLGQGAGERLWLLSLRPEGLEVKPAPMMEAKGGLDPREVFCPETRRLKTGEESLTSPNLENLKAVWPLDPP
# Procedure, shortened: as §1
# ETS2 = biological target: T10, ETS2 (Homo sapiens, UniProt P15036 1-469)
# T10 sequence: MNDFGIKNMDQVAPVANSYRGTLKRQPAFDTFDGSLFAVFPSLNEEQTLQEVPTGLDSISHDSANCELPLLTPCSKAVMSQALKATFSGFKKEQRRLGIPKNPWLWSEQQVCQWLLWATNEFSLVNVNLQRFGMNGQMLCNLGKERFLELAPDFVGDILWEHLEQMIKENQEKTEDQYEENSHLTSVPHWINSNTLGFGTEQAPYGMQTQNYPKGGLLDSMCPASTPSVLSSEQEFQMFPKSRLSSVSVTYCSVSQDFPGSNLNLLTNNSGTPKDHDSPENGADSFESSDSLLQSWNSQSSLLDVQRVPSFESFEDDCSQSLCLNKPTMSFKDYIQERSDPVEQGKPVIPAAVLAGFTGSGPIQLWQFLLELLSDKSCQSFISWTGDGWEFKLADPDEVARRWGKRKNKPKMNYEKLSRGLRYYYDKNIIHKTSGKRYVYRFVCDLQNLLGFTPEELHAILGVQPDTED
# Procedure, shortened: as §1
# SPDEF = biological target: T11, SPDEF (Homo sapiens, UniProt O95238 1-335)
# T11 sequence: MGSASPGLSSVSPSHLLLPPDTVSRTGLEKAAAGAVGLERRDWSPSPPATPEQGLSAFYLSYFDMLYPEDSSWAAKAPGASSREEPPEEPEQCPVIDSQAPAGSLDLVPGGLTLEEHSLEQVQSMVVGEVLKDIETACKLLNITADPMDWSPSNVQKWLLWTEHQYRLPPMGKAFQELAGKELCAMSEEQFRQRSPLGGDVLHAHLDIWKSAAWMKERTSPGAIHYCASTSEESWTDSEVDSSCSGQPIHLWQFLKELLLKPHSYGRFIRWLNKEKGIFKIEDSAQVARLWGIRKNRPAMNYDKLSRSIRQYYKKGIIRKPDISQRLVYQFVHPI
# Procedure, shortened: as §1
# ETV7 = biological target: T12, ETV7 (Homo sapiens, UniProt Q9Y603 1-341)
# T12 sequence: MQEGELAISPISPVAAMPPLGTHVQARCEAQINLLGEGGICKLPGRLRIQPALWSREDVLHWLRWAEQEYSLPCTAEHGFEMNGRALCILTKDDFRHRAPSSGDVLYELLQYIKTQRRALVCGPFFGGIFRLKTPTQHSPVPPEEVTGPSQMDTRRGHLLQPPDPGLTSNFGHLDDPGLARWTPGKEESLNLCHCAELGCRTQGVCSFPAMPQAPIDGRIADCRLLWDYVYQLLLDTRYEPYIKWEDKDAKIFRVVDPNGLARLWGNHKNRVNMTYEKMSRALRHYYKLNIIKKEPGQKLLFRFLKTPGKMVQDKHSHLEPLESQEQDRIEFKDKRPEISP
# Procedure, shortened: as §1
# ETV3 = biological target: T13, ETV3 (Homo sapiens, UniProt P41162-2 1-143)
# T13 sequence: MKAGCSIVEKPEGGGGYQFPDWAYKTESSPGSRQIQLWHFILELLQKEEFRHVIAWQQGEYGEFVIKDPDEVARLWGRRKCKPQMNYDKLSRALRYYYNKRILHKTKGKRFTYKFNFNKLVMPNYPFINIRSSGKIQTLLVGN
# Procedure, shortened: as §1
# ETV1, sequence (P50549 whole entry): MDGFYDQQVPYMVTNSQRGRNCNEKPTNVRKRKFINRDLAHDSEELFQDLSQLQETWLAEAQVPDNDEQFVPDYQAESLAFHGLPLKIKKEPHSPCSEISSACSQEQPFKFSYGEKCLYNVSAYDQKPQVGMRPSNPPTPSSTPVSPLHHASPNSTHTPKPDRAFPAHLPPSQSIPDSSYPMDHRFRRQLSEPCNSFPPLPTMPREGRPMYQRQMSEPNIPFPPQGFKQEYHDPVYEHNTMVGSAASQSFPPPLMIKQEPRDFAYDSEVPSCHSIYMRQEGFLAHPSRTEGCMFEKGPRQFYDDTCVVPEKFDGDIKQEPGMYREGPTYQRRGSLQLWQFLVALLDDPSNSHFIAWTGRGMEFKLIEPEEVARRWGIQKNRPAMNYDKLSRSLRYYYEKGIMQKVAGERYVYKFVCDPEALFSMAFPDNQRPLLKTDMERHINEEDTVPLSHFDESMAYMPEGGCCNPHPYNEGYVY
# ELF4, sequence (Q99607 whole entry): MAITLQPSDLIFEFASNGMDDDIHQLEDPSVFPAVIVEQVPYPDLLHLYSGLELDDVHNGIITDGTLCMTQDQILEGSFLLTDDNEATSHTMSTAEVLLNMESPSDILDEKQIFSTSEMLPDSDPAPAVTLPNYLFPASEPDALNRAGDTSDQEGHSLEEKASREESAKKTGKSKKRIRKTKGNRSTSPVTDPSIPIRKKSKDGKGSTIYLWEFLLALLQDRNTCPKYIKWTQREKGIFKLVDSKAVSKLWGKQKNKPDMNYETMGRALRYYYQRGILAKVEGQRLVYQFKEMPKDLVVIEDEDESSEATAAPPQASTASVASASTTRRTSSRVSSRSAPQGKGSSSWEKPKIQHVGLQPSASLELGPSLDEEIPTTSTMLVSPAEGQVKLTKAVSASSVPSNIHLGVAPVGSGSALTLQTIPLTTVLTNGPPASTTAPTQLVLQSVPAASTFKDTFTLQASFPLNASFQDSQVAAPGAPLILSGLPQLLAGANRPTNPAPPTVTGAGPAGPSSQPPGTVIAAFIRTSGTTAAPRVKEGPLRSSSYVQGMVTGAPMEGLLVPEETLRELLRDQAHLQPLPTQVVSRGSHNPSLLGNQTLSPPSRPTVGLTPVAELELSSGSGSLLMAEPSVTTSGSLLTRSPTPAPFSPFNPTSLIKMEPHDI
# ETV5, sequence (P41161 whole entry): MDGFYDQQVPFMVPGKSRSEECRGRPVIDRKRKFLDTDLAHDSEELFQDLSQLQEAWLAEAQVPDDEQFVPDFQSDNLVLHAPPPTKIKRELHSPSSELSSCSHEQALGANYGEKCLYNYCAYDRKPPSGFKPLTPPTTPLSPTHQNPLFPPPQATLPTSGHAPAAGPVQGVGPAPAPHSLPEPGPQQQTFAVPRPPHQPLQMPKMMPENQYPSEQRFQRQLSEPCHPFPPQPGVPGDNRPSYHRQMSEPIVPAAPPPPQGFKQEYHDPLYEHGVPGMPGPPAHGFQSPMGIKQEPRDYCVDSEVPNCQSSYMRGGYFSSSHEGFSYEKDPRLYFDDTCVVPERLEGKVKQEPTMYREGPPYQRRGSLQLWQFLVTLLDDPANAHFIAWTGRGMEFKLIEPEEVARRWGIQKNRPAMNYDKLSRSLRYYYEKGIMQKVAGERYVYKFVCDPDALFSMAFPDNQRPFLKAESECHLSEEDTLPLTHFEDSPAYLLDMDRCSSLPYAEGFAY
sequence,measurement,setting,value
TAGGGC,binding signal,ELK1,"1.07 fold enrichment (6-mer frequency, TF over GST control)"
same,binding signal,GABPA,"1.01 fold enrichment (6-mer frequency, TF over GST control)"
same,binding signal,ERG,"1.01 fold enrichment (6-mer frequency, TF over GST control)"
same,binding signal,EHF,"1.18 fold enrichment (6-mer frequency, TF over GST control)"
same,binding signal,FEV,"1.06 fold enrichment (6-mer frequency, TF over GST control)"
same,binding signal,ETV5,"1.03 fold enrichment (6-mer frequency, TF over GST control)"
same,binding signal,ELF4,"1.03 fold enrichment (6-mer frequency, TF over GST control)"
same,binding signal,ELK4,"1.02 fold enrichment (6-mer frequency, TF over GST control)"
same,binding signal,ETV2,"1.12 fold enrichment (6-mer frequency, TF over GST control)"
same,binding signal,ETV1,"1.06 fold enrichment (6-mer frequency, TF over GST control)"
same,binding signal,ERF,"1.09 fold enrichment (6-mer frequency, TF over GST control)"
same,binding signal,ETV3L,"1.04 fold enrichment (6-mer frequency, TF over GST control)"
same,binding signal,ETS2,"1.06 fold enrichment (6-mer frequency, TF over GST control)"
same,binding signal,SPDEF,"1.01 fold enrichment (6-mer frequency, TF over GST control)"
same,binding signal,ETV7,"1.07 fold enrichment (6-mer frequency, TF over GST control)"
same,binding signal,ETV3,"1.03 fold enrichment (6-mer frequency, TF over GST control)"
